# Tests used:
# Assay in all cases: DAPPL (digital affinity profiling via proximity ligation, sequencing); 10 mM Tris-HCl pH 7.5, 50 mM NaCl, 1 mM DTT, 4% glycerol, room temperature, 30 min; GST-TFs on glutathione beads, 16-mer random dsDNA library, 0.1% formaldehyde crosslink after washing; high values mean tight binding
# FLI1 = molecular target: T1, FLI1 (Homo sapiens, UniProt Q01543 1-452); conditions: protein: recombinant; tags: N-terminal GST; dsDNA, one strand shown
# T1 sequence: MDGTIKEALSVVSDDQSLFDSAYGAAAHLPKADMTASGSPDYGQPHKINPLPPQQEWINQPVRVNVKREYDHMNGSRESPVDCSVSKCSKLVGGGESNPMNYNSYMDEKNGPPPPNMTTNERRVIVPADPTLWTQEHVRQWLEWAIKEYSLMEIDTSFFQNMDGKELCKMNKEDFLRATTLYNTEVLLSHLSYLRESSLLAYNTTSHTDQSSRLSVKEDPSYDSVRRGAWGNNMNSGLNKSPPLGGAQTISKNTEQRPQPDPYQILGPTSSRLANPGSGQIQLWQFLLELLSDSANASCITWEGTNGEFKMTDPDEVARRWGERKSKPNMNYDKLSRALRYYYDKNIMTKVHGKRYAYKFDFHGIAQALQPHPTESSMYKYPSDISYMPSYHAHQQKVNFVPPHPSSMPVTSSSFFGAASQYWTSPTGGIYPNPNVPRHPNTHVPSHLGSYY
# In short: (§1)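 GST fusions of human transcription factors were expressed in yeast and captured with glutathione beads. Once given DNA barcodes and pooled alongside a tag-only sample, they were incubated for 30 min at room temperature with 200 nmole of a random double-stranded 16-mer DNA library in Tris/NaCl/DTT/glycerol buffer, then washed, crosslinked (0.1% formaldehyde), proximity-ligated, PCR-amplified and sequenced on an Illumina NextSeq500. The binding signal of each hexamer is its read frequency for a factor divided by its frequency for the tag-only sample.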
# ELK1 = molecular target: T2, ELK1 (Homo sapiens, UniProt P19419 1-428); conditions: protein: recombinant; tags: N-terminal GST; dsDNA, one strand shown
# T2 sequence: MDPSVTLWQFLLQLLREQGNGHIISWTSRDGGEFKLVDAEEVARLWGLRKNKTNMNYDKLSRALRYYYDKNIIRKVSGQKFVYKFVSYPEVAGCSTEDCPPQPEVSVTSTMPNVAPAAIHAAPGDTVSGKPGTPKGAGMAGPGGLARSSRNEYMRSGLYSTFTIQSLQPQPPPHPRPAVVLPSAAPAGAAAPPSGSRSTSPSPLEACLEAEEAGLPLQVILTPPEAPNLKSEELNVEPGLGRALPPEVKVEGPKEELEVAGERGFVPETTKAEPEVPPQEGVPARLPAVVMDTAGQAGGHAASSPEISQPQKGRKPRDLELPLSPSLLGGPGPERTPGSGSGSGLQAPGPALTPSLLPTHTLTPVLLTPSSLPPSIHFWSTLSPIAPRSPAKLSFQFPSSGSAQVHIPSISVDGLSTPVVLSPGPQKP
# In short: as §1
# GABPA = molecular target: T3, GABPA (Homo sapiens, UniProt Q06546 1-454); conditions: protein: recombinant; tags: N-terminal GST; dsDNA, one strand shown
# T3 sequence: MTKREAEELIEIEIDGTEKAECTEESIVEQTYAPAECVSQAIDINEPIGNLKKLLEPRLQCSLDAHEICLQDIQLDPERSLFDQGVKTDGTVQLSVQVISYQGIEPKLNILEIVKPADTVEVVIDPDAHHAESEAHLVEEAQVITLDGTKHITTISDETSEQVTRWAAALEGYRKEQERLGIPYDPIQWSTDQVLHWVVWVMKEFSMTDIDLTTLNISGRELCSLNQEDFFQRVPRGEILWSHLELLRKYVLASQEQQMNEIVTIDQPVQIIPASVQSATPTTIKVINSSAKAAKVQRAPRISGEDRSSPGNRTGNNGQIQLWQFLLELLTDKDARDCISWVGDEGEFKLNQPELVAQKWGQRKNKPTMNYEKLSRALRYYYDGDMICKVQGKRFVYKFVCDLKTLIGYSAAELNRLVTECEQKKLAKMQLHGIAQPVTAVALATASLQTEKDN
# In short: as §1
# ERG = molecular target: T4, ERG (Homo sapiens, UniProt P11308 1-479); conditions: protein: recombinant; tags: N-terminal GST; dsDNA, one strand shown
# T4 sequence: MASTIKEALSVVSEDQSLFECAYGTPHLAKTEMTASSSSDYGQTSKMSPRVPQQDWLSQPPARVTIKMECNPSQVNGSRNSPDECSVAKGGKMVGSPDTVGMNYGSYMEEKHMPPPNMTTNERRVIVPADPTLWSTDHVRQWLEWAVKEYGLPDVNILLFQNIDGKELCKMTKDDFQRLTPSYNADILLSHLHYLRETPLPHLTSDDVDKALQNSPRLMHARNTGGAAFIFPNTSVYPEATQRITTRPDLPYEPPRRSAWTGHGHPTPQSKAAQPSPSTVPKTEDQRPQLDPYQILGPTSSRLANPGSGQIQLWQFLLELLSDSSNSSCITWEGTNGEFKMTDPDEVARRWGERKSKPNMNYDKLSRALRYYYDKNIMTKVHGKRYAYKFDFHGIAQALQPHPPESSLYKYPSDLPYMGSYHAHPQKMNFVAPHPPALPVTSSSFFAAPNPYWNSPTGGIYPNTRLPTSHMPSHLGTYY
# In short: as §1
# ELF1 = ELF1 (Homo sapiens, UniProt P32519 1-619); conditions: protein: recombinant; tags: N-terminal GST; dsDNA, one strand shown
# Chain of ELF1 (P32519 whole entry): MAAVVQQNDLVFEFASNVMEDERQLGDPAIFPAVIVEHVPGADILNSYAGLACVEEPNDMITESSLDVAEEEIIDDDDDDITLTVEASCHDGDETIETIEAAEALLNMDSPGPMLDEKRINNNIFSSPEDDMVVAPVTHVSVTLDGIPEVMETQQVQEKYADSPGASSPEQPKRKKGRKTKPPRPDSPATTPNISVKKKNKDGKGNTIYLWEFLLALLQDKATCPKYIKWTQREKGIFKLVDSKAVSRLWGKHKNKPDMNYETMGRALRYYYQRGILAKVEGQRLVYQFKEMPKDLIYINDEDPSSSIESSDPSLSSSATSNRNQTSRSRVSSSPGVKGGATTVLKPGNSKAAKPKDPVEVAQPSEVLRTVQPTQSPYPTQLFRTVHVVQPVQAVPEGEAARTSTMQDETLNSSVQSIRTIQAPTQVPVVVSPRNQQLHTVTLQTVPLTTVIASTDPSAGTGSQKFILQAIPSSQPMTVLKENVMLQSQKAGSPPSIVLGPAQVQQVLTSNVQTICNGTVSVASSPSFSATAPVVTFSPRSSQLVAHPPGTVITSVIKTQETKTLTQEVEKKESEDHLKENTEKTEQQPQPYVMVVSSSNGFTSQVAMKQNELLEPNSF
# In short: as §1
# EHF = molecular target: T5, EHF (Homo sapiens, UniProt Q9NZC4 1-300); conditions: protein: recombinant; tags: N-terminal GST; dsDNA, one strand shown
# T5 sequence: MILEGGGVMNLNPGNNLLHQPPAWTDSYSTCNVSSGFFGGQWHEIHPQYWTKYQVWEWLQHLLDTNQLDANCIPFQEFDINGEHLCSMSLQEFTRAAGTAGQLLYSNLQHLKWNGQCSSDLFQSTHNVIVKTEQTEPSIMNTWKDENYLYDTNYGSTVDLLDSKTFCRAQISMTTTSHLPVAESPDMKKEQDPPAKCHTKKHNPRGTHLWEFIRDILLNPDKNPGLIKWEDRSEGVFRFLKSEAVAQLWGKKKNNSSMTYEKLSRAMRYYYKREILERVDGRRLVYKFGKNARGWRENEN
# In short: as §1
# SPI1 = SPI1 (Homo sapiens, UniProt P17947 1-270); conditions: protein: recombinant; tags: N-terminal GST; dsDNA, one strand shown
# In short: as §1
# SPIB = SPIB (Homo sapiens, UniProt Q01892 1-262); conditions: protein: recombinant; tags: N-terminal GST; dsDNA, one strand shown
# Chain of SPIB (Q01892 whole entry): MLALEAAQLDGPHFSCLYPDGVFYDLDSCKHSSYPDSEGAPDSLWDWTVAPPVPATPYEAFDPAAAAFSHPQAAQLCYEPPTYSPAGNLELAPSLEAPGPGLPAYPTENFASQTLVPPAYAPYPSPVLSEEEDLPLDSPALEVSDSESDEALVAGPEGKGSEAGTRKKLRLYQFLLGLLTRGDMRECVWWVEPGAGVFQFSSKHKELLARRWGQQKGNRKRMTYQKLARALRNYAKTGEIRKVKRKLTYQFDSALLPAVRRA
# In short: as §1
# ELK3 = molecular target: T6, ELK3 (Homo sapiens, UniProt P41970 1-407); conditions: protein: recombinant; tags: N-terminal GST; dsDNA, one strand shown
# T6 sequence: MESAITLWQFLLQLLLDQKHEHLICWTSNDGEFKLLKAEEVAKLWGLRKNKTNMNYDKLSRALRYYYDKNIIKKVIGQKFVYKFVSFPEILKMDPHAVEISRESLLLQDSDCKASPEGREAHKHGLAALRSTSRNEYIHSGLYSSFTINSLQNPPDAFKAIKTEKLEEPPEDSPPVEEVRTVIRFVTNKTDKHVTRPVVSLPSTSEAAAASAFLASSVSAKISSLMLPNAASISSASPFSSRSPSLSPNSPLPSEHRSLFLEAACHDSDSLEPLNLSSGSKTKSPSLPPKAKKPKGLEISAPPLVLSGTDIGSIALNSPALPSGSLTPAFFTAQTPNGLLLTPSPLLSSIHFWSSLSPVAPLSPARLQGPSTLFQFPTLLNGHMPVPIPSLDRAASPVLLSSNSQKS
# In short: as §1
# FEV = molecular target: T7, FEV (Homo sapiens, UniProt Q99581 1-238); conditions: protein: recombinant; tags: N-terminal GST; dsDNA, one strand shown
# T7 sequence: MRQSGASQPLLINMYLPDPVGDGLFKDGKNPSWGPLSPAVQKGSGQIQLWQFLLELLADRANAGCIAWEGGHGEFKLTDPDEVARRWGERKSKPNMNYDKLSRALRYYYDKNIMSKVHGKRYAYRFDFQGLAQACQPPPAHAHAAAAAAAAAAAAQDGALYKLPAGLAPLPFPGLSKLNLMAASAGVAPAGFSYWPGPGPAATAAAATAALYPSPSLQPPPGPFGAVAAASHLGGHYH
# In short: as §1
# ETV5 = ETV5 (Homo sapiens, UniProt P41161 1-510); conditions: protein: recombinant; tags: N-terminal GST; dsDNA, one strand shown
# Chain of ETV5 (P41161 whole entry): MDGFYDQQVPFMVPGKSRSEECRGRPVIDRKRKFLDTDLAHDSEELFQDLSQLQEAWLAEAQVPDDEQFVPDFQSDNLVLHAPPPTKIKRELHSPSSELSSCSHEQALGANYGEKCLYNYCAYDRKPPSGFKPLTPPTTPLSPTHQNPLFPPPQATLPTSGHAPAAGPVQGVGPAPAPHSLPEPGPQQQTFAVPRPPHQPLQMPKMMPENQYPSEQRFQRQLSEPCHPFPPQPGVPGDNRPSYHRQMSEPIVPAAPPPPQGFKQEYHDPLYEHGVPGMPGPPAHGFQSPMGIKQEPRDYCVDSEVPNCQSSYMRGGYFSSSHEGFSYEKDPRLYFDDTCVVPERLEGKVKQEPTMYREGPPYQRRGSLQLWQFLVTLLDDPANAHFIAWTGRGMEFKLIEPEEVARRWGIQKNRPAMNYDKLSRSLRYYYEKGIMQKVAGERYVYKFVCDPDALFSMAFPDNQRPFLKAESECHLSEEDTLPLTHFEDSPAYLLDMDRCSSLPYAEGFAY
# In short: as §1
# HSF1 = HSF1 (Homo sapiens, UniProt Q00613 1-529); conditions: protein: recombinant; tags: N-terminal GST; chain copies: 3; dsDNA, one strand shown
# Chain of HSF1 (Q00613 whole entry): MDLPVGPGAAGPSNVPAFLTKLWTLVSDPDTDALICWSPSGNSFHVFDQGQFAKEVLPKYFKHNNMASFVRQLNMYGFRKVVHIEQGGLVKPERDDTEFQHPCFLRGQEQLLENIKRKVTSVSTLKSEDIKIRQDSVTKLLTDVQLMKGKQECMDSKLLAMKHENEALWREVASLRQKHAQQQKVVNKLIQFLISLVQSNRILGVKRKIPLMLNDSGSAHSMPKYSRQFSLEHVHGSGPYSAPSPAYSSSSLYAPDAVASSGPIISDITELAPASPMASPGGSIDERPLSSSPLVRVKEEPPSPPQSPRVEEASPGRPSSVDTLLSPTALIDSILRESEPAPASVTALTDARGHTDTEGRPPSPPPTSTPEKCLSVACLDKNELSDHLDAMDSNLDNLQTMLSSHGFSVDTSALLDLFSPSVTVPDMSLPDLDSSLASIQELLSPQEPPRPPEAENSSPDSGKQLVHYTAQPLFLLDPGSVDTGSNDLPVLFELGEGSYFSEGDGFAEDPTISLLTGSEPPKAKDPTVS
# In short: as §1
# SPIC = molecular target: T8, SPIC (Homo sapiens, UniProt Q8N5J4 1-248); conditions: protein: recombinant; tags: N-terminal GST; dsDNA, one strand shown
# T8 sequence: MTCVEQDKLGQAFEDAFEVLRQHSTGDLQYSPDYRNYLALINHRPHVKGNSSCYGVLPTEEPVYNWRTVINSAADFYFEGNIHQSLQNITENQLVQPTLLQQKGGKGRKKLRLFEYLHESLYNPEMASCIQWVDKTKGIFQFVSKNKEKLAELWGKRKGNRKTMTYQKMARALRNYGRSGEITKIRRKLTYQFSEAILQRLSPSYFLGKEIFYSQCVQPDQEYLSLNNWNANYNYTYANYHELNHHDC
# In short: as §1
# ELF4 = ELF4 (Homo sapiens, UniProt Q99607 1-663); conditions: protein: recombinant; tags: N-terminal GST; dsDNA, one strand shown
# Chain of ELF4 (Q99607 whole entry): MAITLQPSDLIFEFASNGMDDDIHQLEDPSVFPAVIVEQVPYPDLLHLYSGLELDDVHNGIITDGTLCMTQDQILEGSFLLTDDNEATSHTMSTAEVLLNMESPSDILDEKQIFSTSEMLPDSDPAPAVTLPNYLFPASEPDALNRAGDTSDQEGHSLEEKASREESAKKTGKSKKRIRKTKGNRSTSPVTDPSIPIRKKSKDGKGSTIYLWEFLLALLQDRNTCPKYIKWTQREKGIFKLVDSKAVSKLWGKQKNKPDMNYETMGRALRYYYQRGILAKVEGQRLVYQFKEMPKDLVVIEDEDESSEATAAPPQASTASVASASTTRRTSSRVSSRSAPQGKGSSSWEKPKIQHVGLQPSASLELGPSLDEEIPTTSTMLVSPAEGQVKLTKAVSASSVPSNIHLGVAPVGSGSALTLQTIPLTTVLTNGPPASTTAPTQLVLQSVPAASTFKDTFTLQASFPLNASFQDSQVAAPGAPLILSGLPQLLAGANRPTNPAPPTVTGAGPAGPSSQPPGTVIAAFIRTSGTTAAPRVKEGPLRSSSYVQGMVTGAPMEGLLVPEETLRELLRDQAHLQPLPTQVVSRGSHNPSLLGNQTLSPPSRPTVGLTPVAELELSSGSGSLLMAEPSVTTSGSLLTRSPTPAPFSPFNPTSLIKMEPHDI
# In short: as §1
# ELK4 = molecular target: T9, ELK4 (Homo sapiens, UniProt P28324-2 1-405); conditions: protein: recombinant; tags: N-terminal GST; dsDNA, one strand shown
# T9 sequence: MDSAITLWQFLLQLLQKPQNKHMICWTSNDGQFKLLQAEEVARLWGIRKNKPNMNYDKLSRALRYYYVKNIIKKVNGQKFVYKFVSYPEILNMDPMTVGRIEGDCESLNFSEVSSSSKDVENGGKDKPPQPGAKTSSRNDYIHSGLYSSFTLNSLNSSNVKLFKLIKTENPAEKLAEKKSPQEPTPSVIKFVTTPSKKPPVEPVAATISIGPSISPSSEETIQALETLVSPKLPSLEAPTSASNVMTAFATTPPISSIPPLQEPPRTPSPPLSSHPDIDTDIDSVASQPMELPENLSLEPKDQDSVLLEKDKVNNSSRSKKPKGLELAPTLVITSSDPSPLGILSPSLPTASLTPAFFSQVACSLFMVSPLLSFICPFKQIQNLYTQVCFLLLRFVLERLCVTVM
# In short: as §1
# ETV2 = molecular target: T10, ETV2 (Homo sapiens, UniProt O00321 1-342); conditions: protein: recombinant; tags: N-terminal GST; dsDNA, one strand shown
# T10 sequence: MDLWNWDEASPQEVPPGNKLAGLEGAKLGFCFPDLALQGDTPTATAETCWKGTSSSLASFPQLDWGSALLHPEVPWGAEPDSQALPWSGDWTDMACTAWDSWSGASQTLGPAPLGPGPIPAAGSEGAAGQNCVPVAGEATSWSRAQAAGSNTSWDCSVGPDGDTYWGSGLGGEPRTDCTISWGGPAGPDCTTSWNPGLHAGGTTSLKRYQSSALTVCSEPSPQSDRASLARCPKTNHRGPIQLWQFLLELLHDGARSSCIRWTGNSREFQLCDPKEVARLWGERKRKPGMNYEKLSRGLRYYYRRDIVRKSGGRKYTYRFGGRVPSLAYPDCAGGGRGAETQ
# In short: as §1
# ELF3 = molecular target: T11, ELF3 (Homo sapiens, UniProt P78545 1-371); conditions: protein: recombinant; tags: N-terminal GST; dsDNA, one strand shown
# T11 sequence: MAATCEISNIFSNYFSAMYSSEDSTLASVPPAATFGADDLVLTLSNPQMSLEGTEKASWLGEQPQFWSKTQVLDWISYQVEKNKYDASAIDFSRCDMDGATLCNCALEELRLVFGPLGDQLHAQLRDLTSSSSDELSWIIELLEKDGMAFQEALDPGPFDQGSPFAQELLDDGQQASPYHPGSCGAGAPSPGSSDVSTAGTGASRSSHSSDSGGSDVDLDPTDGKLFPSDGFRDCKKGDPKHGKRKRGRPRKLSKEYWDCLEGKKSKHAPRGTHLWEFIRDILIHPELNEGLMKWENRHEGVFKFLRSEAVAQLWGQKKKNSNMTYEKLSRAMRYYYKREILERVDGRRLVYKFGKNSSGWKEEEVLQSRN
# In short: as §1
# CRX = CRX (Homo sapiens, UniProt O43186 1-299); conditions: protein: recombinant; tags: N-terminal GST; dsDNA, one strand shown
# Chain of CRX (O43186 whole entry): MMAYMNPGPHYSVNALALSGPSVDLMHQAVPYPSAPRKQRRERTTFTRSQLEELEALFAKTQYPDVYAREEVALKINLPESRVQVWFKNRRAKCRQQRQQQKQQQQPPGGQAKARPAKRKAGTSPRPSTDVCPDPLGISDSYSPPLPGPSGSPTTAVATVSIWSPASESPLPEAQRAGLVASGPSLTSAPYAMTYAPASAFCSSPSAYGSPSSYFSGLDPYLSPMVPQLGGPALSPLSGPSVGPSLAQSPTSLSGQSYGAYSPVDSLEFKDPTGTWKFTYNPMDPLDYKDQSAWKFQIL
# In short: as §1
# ETV1 = ETV1 (Homo sapiens, UniProt P50549 1-477); conditions: protein: recombinant; tags: N-terminal GST; dsDNA, one strand shown
# Chain of ETV1 (P50549 whole entry): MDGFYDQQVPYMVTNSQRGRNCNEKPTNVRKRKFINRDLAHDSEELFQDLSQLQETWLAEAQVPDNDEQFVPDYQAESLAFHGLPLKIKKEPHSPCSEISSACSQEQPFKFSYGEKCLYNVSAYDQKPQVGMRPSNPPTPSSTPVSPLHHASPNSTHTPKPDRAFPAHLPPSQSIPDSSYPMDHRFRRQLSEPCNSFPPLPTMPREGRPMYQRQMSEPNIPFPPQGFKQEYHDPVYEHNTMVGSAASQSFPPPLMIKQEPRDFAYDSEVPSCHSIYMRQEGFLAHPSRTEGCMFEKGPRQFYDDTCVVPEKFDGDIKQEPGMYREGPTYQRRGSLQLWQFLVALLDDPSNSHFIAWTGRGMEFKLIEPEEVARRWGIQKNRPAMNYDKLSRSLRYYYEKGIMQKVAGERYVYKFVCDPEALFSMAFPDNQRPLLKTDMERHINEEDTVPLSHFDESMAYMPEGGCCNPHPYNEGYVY
# In short: as §1
sequence,measurement,setting,value
TGGAAT,binding signal,FLI1,"1.36 fold enrichment (6-mer frequency, TF over GST control)"
same,binding signal,ELK1,"1.21 fold enrichment (6-mer frequency, TF over GST control)"
same,binding signal,GABPA,"1.3 fold enrichment (6-mer frequency, TF over GST control)"
same,binding signal,ERG,"1.25 fold enrichment (6-mer frequency, TF over GST control)"
same,binding signal,ELF1,"1.22 fold enrichment (6-mer frequency, TF over GST control)"
same,binding signal,EHF,"1.19 fold enrichment (6-mer frequency, TF over GST control)"
same,binding signal,SPI1,"1.25 fold enrichment (6-mer frequency, TF over GST control)"
same,binding signal,SPIB,"1.21 fold enrichment (6-mer frequency, TF over GST control)"
same,binding signal,ELK3,"1.25 fold enrichment (6-mer frequency, TF over GST control)"
same,binding signal,FEV,"1.21 fold enrichment (6-mer frequency, TF over GST control)"
same,binding signal,ETV5,"1.22 fold enrichment (6-mer frequency, TF over GST control)"
same,binding signal,HSF1,"2.63 fold enrichment (6-mer frequency, TF over GST control)"
same,binding signal,SPIC,"1.22 fold enrichment (6-mer frequency, TF over GST control)"
same,binding signal,ELF4,"1.14 fold enrichment (6-mer frequency, TF over GST control)"
same,binding signal,ELK4,"1.21 fold enrichment (6-mer frequency, TF over GST control)"
same,binding signal,ETV2,"1.47 fold enrichment (6-mer frequency, TF over GST control)"
same,binding signal,ELF3,"1.21 fold enrichment (6-mer frequency, TF over GST control)"
same,binding signal,CRX,"1.77 fold enrichment (6-mer frequency, TF over GST control)"
same,binding signal,ETV1,"1.24 fold enrichment (6-mer frequency, TF over GST control)"

# Source: publication PMC7862700, “An all-to-all approach to the identification of sequence-specific readers for epigenetic DNA modifications on cytosine”
